# Data reported in ChEMBL document CHEMBL2218924, “A broad activity screen in support of a chemogenomic map for kinase signalling research and drug discovery” (Biochem J, 2013).
# Legend:
# [1] = molecular target: RAC-alpha serine/threonine-protein kinase (Homo sapiens) (UniProt P31749); settings: at 1 µM
# [2] = molecular target: Platelet-derived growth factor receptor alpha (Homo sapiens) (UniProt P16234); settings: at 10 µM
# [3] = molecular target: Platelet-derived growth factor receptor beta (Homo sapiens) (UniProt P09619); settings: at 1 µM
# Platelet-derived growth factor receptor beta (Homo sapiens), sequence (P09619 whole entry): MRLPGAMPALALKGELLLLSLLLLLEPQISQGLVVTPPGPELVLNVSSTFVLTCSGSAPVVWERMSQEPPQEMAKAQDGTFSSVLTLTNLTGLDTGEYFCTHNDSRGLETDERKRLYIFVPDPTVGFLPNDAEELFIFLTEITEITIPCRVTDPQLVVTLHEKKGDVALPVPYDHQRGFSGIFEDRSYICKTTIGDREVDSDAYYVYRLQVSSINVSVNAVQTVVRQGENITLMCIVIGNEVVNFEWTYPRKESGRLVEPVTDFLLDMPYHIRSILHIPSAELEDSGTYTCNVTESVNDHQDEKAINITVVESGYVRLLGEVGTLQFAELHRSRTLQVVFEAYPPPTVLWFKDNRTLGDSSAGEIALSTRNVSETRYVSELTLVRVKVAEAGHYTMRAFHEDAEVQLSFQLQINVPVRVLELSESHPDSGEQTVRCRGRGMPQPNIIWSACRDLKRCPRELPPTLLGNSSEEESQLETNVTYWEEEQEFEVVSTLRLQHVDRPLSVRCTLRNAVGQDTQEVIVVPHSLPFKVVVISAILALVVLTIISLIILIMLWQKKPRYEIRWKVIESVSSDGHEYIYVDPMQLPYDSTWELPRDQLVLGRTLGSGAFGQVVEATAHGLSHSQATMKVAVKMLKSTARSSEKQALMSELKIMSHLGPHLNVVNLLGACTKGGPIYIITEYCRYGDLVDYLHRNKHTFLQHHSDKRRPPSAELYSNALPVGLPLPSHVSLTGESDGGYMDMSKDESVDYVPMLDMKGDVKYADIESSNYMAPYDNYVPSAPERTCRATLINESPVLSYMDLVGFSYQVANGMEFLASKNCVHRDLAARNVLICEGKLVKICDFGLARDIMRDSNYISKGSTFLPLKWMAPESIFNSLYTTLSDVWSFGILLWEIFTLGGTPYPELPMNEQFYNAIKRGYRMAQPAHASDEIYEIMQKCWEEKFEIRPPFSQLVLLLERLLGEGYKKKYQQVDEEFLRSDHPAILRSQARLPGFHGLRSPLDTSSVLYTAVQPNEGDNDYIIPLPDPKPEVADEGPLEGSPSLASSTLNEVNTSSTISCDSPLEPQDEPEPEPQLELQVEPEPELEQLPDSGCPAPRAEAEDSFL
# [4] = molecular target: Platelet-derived growth factor receptor beta (Homo sapiens) (UniProt P09619); settings: at 10 µM
# [5] = molecular target: T1, 3-phosphoinositide-dependent protein kinase 1 (Homo sapiens) (UniProt O15530); settings: at 1 µM
# T1 sequence (whole entry): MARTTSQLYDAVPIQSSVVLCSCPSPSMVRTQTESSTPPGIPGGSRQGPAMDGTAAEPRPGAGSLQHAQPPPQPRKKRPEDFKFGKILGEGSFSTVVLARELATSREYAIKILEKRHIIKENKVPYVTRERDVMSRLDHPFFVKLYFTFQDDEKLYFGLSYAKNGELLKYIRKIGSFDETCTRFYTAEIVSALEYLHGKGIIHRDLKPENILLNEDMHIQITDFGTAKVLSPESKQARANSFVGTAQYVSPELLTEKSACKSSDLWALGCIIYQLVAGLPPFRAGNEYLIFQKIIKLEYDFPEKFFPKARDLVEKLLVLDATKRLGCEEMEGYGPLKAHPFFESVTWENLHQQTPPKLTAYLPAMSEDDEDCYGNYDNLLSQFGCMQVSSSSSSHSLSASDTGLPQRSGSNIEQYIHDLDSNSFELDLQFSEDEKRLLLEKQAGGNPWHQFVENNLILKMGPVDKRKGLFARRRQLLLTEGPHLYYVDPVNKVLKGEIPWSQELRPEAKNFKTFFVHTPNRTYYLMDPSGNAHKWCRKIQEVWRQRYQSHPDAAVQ
# [6] = molecular target: T1, 3-phosphoinositide-dependent protein kinase 1 (Homo sapiens); settings: at 10 µM
# [7] = molecular target: cAMP-dependent protein kinase catalytic subunit alpha (Homo sapiens) (UniProt P17612); settings: at 1 µM
# [8] = molecular target: RAC-alpha serine/threonine-protein kinase (Homo sapiens) (UniProt P31749); settings: at 10 µM
# [9] = molecular target: RAC-gamma serine/threonine-protein kinase (Homo sapiens) (UniProt Q9Y243); settings: at 1 µM
# RAC-gamma serine/threonine-protein kinase (Homo sapiens), sequence (Q9Y243 whole entry): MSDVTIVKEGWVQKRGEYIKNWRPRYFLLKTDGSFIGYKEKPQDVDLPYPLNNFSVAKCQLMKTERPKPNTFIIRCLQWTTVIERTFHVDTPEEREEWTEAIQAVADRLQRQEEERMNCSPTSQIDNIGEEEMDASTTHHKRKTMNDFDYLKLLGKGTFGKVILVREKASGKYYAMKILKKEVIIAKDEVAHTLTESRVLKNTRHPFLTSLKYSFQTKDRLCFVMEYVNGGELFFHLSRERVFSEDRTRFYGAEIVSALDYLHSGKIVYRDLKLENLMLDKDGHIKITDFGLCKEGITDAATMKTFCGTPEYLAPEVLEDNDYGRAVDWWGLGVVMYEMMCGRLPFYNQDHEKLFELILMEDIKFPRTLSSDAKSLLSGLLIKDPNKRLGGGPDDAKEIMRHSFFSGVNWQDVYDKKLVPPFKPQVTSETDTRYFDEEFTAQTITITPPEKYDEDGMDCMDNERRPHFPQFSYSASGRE
# [10] = molecular target: RAC-gamma serine/threonine-protein kinase (Homo sapiens) (UniProt Q9Y243); settings: at 10 µM
# [11] = molecular target: Protein kinase C alpha type (Homo sapiens) (UniProt P17252); settings: at 1 µM
# [12] = molecular target: Protein kinase C alpha type (Homo sapiens) (UniProt P17252); settings: at 10 µM
# [13] = molecular target: Protein kinase C beta type (Homo sapiens) (UniProt P05771); settings: at 1 µM
# Protein kinase C beta type (Homo sapiens), sequence (P05771 2-671 limits assumed): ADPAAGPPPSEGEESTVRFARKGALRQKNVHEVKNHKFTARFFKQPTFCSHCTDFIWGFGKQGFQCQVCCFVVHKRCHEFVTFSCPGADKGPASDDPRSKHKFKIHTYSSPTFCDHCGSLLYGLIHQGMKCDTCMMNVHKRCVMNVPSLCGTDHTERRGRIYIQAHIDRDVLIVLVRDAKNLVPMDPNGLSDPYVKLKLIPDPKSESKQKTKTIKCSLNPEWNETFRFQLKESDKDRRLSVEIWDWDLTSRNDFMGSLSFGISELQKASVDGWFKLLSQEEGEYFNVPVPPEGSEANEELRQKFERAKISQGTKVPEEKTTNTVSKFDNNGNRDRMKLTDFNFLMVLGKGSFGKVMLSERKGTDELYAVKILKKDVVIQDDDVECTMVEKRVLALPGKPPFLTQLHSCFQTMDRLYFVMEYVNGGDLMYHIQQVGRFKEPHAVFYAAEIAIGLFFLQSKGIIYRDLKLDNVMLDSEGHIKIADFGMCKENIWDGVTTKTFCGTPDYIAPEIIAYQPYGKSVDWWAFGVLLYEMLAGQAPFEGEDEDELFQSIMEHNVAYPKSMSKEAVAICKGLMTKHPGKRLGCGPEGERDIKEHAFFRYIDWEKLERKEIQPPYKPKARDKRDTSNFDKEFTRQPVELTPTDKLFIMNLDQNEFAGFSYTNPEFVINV
# [14] = molecular target: Protein kinase C beta type (Homo sapiens) (UniProt P05771); settings: at 10 µM
# [15] = molecular target: Protein kinase C beta type (Homo sapiens) (UniProt P05771); settings: at 1 µM; remark: listed apart in the source
# [16] = molecular target: Protein kinase C beta type (Homo sapiens) (UniProt P05771); settings: at 10 µM; remark: listed apart in the source
# [17] = molecular target: Protein kinase C gamma type (Homo sapiens) (UniProt P05129); settings: at 1 µM
# [18] = molecular target: Protein kinase C gamma type (Homo sapiens) (UniProt P05129); settings: at 10 µM
# [19] = molecular target: Protein kinase C delta type (Homo sapiens) (UniProt Q05655); settings: at 1 µM
# Protein kinase C delta type (Homo sapiens), sequence (Q05655 whole entry, looked up): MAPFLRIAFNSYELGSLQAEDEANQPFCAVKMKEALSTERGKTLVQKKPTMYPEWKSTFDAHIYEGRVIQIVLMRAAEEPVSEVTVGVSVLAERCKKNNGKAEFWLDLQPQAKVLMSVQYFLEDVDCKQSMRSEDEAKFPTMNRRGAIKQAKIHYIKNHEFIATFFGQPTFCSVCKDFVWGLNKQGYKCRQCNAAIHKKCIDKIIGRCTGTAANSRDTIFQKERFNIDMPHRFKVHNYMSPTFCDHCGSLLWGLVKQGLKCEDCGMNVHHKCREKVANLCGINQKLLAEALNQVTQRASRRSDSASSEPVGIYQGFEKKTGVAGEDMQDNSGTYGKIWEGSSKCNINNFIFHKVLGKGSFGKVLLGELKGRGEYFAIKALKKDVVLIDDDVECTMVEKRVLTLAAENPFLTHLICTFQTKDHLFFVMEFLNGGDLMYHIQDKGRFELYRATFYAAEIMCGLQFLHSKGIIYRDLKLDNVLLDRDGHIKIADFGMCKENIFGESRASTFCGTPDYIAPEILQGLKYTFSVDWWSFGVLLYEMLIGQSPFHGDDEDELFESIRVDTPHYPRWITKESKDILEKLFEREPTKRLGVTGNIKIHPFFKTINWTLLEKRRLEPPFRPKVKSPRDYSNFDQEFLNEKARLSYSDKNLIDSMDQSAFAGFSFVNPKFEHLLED
# [20] = molecular target: cAMP-dependent protein kinase catalytic subunit alpha (Homo sapiens) (UniProt P17612); settings: at 10 µM
# RAC-alpha serine/threonine-protein kinase (Homo sapiens), sequence (P31749 whole entry): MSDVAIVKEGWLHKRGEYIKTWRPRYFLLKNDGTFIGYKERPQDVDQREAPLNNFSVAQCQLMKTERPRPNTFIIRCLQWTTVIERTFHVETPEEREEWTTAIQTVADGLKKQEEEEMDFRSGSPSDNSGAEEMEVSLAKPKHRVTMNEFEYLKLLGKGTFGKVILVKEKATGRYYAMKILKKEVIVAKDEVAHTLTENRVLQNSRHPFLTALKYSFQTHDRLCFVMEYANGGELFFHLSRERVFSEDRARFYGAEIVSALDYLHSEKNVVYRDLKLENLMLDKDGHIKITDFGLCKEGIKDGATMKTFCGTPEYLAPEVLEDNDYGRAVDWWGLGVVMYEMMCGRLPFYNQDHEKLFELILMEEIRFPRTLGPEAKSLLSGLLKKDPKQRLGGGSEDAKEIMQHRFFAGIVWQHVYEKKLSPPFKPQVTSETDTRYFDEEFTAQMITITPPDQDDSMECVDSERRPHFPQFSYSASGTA
structure (smiles),measurement,setting,value
COc1cc2ncnc(Nc3cccc(Cl)c3)c2cc1OC,residual activity,[1],86%
C[S+]([O-])c1ccc(-c2nc(-c3ccc(F)cc3)c(-c3ccncc3)[nH]2)cc1 (stereo unspecified),residual activity,[2],108%
same,residual activity,[3],120%
same,residual activity,[4],120%
same,residual activity,[5],117%
same,residual activity,[6],107%
same,residual activity,[7],105%
same,residual activity,[1],102%
same,residual activity,[8],105%
same,residual activity,[9],117%
same,residual activity,[10],75%
same,residual activity,[11],107%
same,residual activity,[12],90%
same,residual activity,[13],101%
same,residual activity,[14],70%
same,residual activity,[15],104%
same,residual activity,[16],75%
same,residual activity,[17],104%
same,residual activity,[18],103%
same,residual activity,[19],105%
Nc1ccc2ncnc(NCCc3ccc(Oc4ccccc4)cc3)c2c1,residual activity,[1],110%
same,residual activity,[8],108%
Nc1nc(Nc2ccc(S(N)(=O)=O)cc2)nn1C(=S)Nc1c(F)cccc1F,residual activity,[1],122%
COc1ccc(Cl)cc1NC(=O)Nc1cc(C)nc2ccccc12,residual activity,[1],95%
same,residual activity,[8],94%
c1ccc(-c2cnc(Nc3ccc(OCCN4CCCC4)cc3)s2)cc1,residual activity,[1],102%
same,residual activity,[8],115%
COc1cc2ncnc(Nc3ccc(NC(=O)c4ccccc4)cc3)c2cc1OC,residual activity,[1],105%
same,residual activity,[8],110%
CC(C)[C@H](CO)Nc1nc(Nc2cccc(Cl)c2)c2ncn(C(C)C)c2n1,residual activity,[6],97%
same,residual activity,[10],84%
same,residual activity,[15],120%
same,residual activity,[16],96%
same,residual activity,[17],102%
same,residual activity,[18],101%
CCCC(=O)Oc1ccc2[nH]c(C(=O)c3cc4ccccc4[nH]3)cc2c1,residual activity,[1],97%
COC(=O)[C@@]1(O)C[C@H]2O[C@]1(C)n1c3ccccc3c3c4c(c5c6ccccc6n2c5c31)C(=O)NC4,residual activity,[2],8%
same,residual activity,[3],46%
same,residual activity,[4],8%
same,residual activity,[5],-1%
same,residual activity,[6],0%
same,residual activity,[7],7%
same,residual activity,[20],3%
same,residual activity,[1],101%
same,residual activity,[8],37%
same,residual activity,[9],11%
same,residual activity,[10],3%
same,residual activity,[11],19%
same,residual activity,[12],0%
same,residual activity,[13],53%
same,residual activity,[14],13%
same,residual activity,[15],67%
same,residual activity,[16],18%
same,residual activity,[17],19%
same,residual activity,[18],2%
same,residual activity,[19],18%
